Screens as filed in PubChem BioAssay.
PKA-R2B act: PKA-R2B complex activation; activation, % at 11.4 µM; hit rate 0.079% among 340,000; PKA-R2B holoenzyme dissociation, Cy5-IP20 fluorescence polarization; R2B truncated from residue 108, S112A mutant; 0% DMSO only, 100% 113 µM cGMP; AID 504700; P22694+P31323;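 active = activation above a cutoff set at the mean over all compounds plus 3 SD, cut at about 18% in these data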;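 also: higher means more holoenzyme dissociation and a rise in polarization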
Target sequence (P31323 whole entry, looked up, other chains not shown, the tested form may be a part): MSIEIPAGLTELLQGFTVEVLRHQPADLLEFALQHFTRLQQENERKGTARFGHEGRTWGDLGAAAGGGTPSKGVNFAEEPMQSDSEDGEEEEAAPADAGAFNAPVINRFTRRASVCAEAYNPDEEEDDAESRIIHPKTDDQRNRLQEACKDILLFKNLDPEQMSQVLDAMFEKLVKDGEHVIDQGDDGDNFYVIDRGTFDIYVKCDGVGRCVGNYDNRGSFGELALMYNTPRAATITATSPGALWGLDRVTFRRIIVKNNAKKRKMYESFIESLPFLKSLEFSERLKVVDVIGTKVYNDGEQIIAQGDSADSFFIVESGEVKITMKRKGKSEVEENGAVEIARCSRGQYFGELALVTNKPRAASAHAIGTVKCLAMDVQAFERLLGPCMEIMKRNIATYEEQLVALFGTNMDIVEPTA
NR1D1 modulator: modulates human Rev-erb alpha binding to DNA; P20393; AID 1259318; Rev-erbα–FITC-DNA binding, fluorescence polarization, 90 min; hit rate 0.79% among 370,000; activity, % at 10 µM;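 active = activity above about 14%, limit read from the data; passing the limit was not always enough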;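 also: 0% = DMSO wells with 35 nM protein and 100% = DMSO wells with 750 nM protein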
PKA-R1A activ: activates the PKA-R1A holoenzyme complex; P00514+P68181; AID 504707; activation, % at 11.4 µM; PKA-R1A dissociation, Cy5-IP20 fluorescence polarization; scaled: DMSO 0%, 113 µM cGMP 100%; hit rate 0.083% among 340,000;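 active = percent activation above the mean of all tested compounds plus 3 SD, cut at about 19% in these data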;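 also: higher means more PKAc released from R1A so a rise in polarization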
PG9 binder: binds the HIV-1 gp120 antibody PG9; hit rate 0.43% among 360,000; inhibition, % at 6.7 µM; TR-FRET gp120-PG9 antibody binding; in the data active = inhibition above about 8.5%
PG9 binder conf: PG9 antibody binding, confirmed. TR-FRET PG9 antibody binding, biochemical. hit rate 90% among 1,500. inhibition, % at 6.7 µM. shares compounds with PG9 binder. AID 651571; in the data active = inhibition above about 9%
PGV04 Ab binding: counter-screen for PG9 binders: binding control antibody PGV04; inhibition, % at 6.7 µM; TR-FRET PGV04 antibody-gp120 binding, biochemical; AID 651604; shares compounds with PG9 binder; hit rate 95% among 1,500; in the data active = inhibition above about 9.5%
PG9 binder DR: small molecules binding HIV-1 gp120 antibody PG9. AID 651848. shares compounds with PG9 binder. 95 tested, under 10 active. IC50, µM. TR-FRET PG9 antibody-gp120 binding inhibition; in the data active = IC50 below about 10 µM
PGV04 binding DR: PGV04 binding, dose response counter-screen; shares compounds with PG9 binder; TR-FRET binding to control antibody PGV04; IC50, µM; hit rate 20% among 95
PG126 DR counter: binds control antibody PG126 in PG9 counter-screen. shares compounds with PG9 binder. TR-FRET binding to antibody PG126, counterscreen. IC50, µM. hit rate 20% among 95. AID 651939
An asterisk follows results filed as active; i = inactive; . = not tested or not shown. Shown are actives, neighbours in structure and some others; about 1.2% of the full set was active somewhere. Rule as the data show it, unless noted: active = IC50 below about 9 µM; inactive = the rest.

SMILES	PKA-R2B act	NR1D1 modulator	PKA-R1A activ	PG9 binder	PG9 binder conf	PGV04 Ab binding	others
CC(=O)Nc1nonc1-c1nc2ccccc2n1CCC#N	-18.7	3.5	-13.5	-2.6	.	.
C=C(C)CN1C(=O)C(C)SC1=NN=C1SCC(=O)N1C (stereo not given)	-11.6	-9.9	-7.3	-0.7	.	.
COc1ccc(/C(O)=C2/C(=O)C(=O)N(Cc3cccnc3)C2c2ccccn2)cc1 (stereo not given)	-0.2	0.7	-10.8	2.6	.	.
Cc1cc(=O)oc2cc(NC(=O)C(C)Oc3cccc(Cl)c3)ccc12 (stereo not given)	-14.7	13.1	-2.3	10.0*	12.4*	18.9*
COc1cccc(-c2cc(-c3cccnc3)c(C#N)c(N)n2)c1	5.1	-7.9	-5.3	-1.4	.	.
N#CC(=C=[N-])C1=C(C#N)C(c2ccccc2F)C([n+]2ccccc2)C(O)(C2CC2)N1 (stereo not given)	-12.3	-2.8	-2.8	9.1*	16.0*	24.4*
COC(=O)C1(C)CN(S(=O)(=O)c2ccc(C)cc2)c2cc(OC)ccc2C1=O (stereo not given)	-10.2	-3.0	-15.1	8.6*	15.2*	17.7*
CCOC(=O)c1[nH]c2ccc(OC)cc2c1NC(=S)N1CCN(c2ccccc2)CC1	-5.4	9.2	-2.7	11.5*	3.4	9.5*
CCc1nnc(NC(=O)CSc2nnc(-c3ccccc3O)n2-c2ccc(C)cc2)s1	0.3	8.1	-4.3	11.0*	14.4*	22.4*
CCOc1ccc(/C(O)=C2/C(=O)C(=O)N(c3ccccn3)C2c2ccc(C)cc2)c(C)c1 (stereo not given)	-7.2	3.6	3.1	19.8*	20.5*	27.9*
Cc1ccc(CN2CCS(=O)(=O)CC2)cc1	-3.9	-0.5	9.6	10.7*	5.7	12.6*
O=C(O)c1ccccc1NC(=S)NC(=O)c1sc2ccccc2c1Cl	7.3	8.2	-5.2	9.8*	16.8*	18.6*
O=C1[C@@H]2[C@H]3CC[C@H](C3)[C@@H]2C(=O)N1CCCCN1CCN(c2ncccn2)CC1	.	-3.1	.	.	.	.
COc1ccc(CNC(=O)CN(C(=O)c2cc3sccc3n2C)C2CCCC2)cc1	0.0	3.3	-8.0	12.6*	11.4*	14.2*
Cc1ccccc1N1CCN(S(=O)(=O)CC23CCC(CC2=O)C3(C)C)CC1 (stereo not given)	-3.5	1.4	-0.8	0.0	.	.
Cc1cccc(-n2c(=S)[nH]c3c(oc4ccccc43)c2=O)c1	8.0	-0.6	0.8	16.3*	6.6	9.4*
CCn1c(-c2ccsc2)nc2c1c(=O)[nH]c(=O)n2Cc1ccccc1	-5.9	9.8	8.4	22.2*	38.9*	54.3*
CO/N=C(/C(=O)N[C@H]1C(=O)N2C(C(=O)O)=C(CSc3nnnn3C)CSC12)c1csc(N)n1 (stereo not given in full)	.	9.6	.	.	.	.
O=C(NC1CCS(=O)(=O)C1)c1cc2c(=O)n3ccccc3nc2n1Cc1ccccc1 (stereo not given)	5.9	-4.7	9.8	3.8	.	.
Nc1cc(=O)[nH]c(SCC(=O)Nc2ccc3c(c2)CCC3)n1	5.5	-9.2	-8.0	0.7	.	.
CC(C)Cc1c2c([nH]c(=S)c1C#N)CCCC2	-8.2	-3.8	-10.0	15.4*	6.0	6.2
CCc1cc2c(-c3ccccc3)cc(=O)oc2c(CN2CCOCC2)c1O	1.8	7.2	-3.1	-1.9	.	.
O=c1cc(N2CCN(c3cccc(C(F)(F)F)c3)CC2)[nH]c(=O)n1C1CCCCC1	.	2.0	.	.	.	.
COC(=O)[C@]1(C)CN(C(=O)OC(C)(C)C)C2=C1C(=O)C[C@](C)(C(=O)OC(C)(C)C)C2	.	1.1	.	.	.	.
C=CCn1c(COc2ccc(Cl)cc2)nnc1SCC(=O)c1ccc(-c2ccccc2)cc1	.	11.3	.	.	.	.
SMILES	PKA-R2B act	NR1D1 modulator	PKA-R1A activ	PG9 binder	PG9 binder conf	PGV04 Ab binding	others
COc1cc(-c2nn3c(Cc4ccccc4)nnc3s2)cc(OC)c1OC	-6.3	2.8	-0.8	-2.4	.	.
COc1ccc(C(C)=O)cc1CC1(C)C(=O)Nc2ccc(-c3ccccc3OC)cc21 (stereo not given)	.	0.6	.	-0.3	.	.
CC(=O)N1CCN(c2cc(-c3ccco3)nc3cc(-c4ccccc4)nn23)CC1	.	-5.2	.	.	.	.
O=C(COC(=O)c1cn(-c2ccccc2)nc1-c1ccccc1)Nc1ncc(Cl)cc1Cl	-5.1	7.8	-15.7	14.7*	21.7*	32.9*
COc1ccc(S(=O)(=O)NNC(=O)c2csc(-n3nc(C)cc3C(F)(F)F)n2)cc1OC	-9.6	-4.6	0.6	10.4*	6.9	11.4*
CON(C)S(=O)(=O)c1ccc2c(c1)N(Cc1ccc(C)cc1)C(=O)C1CCCN21 (stereo not given)	-7.9	12.5	-6.0	10.3*	18.6*	26.6*
COc1cccc2c1C(=O)c1c(O)c3c(c(O)c1C2=O)C[C@@](O)(C(=O)CO)C[C@@H]3OC1C[C@H](N)[C@H](O)[C@H](C)O1 (stereo not given in full)	.	1.6	.	.	.	.
Cc1ccccc1CNC(=S)OC1CCC12CCC(c1ccccc1)CC2 (stereo not given)	.	-1.4	.	.	.	.
COCCn1c(=NC(=O)c2sc3ccccc3c2Cl)sc2cc(S(N)(=O)=O)ccc21	-8.9	-5.3	-1.9	18.4*	24.4*	34.6*
COC(=O)[C@]12C[C@H](CC(=O)NCC3CCCCC3)C(=O)N(CCC3=CCCCC3)C1=C[C@H](C1CCCC1)O[C@@H]2C	.	-0.9	.	.	.	.
C#CCNC(=O)C[C@H]1C(=O)N(CCCOC)C2=CCCC[C@@]21C(=O)OCC	.	4.2	.	.	.	.
Cn1c(C(=O)N2CCN(c3nc4ccccc4s3)CC2)cc2sccc21	3.0	9.6	-3.6	13.8*	20.2*	30.6*
CC1CCCCC1NC(=O)COC(=O)c1ccc2ccccc2n1 (stereo not given)	-2.3	1.9	-9.5	0.5	.	.
COc1ccc2[nH]c3c(=S)nc[nH]c3c2c1	3.8	0.5	-3.1	49.5*	25.9*	25.5*	PG9 binder DR=>67;PGV04 binding DR=>67;PG126 DR counter=>67
COC(=O)Cc1c(C)c2c(O)cc(C)cc2oc1=O	-4.7	-0.6	-6.6	10.4*	18.1*	17.6*	PG9 binder DR=i;PGV04 binding DR=i;PG126 DR counter=i
Cc1ccc(NC(=O)CNC(=O)c2sc3ccccc3c2Cl)nc1	-14.7	13.7	-3.4	15.0*	13.3*	27.9*
Cn1c2cc(S(C)=O)sc2c2cnn(Cc3cccc(N)c3)c(=O)c21 (stereo not given)	.	-5.8	.	.	.	.
CCC1(C)Cc2ccccc2-c2[nH]c(=S)[nH]c(=O)c21 (stereo not given)	4.1	-0.7	0.9	32.4*	5.6	7.9
O=C(Nc1nc(=O)c2ccccc2s1)c1ccccc1	-5.8	22.9	-2.4	29.5*	51.5*	69.4*
CCOC(=O)c1[nH]c2ccc(OC)cc2c1NC(=S)N1CCN(c2cccc(Cl)c2)CC1	-2.7	-3.1	-1.2	54.5*	16.1*	29.6*
CCOc1ccc(C2=Nn3c(nnc3-c3ccccc3OC)SC2)cc1	3.2	1.0	-5.6	0.2	.	.
